Reference: PubChem BioAssay (Tox21)
Results filed as inconclusive are left out. A number with no mark means an inactive call. The call rests on the fitted dose curve; in most records, active means well fitted cell-killing curve with a large enough effect in the repeat runs; inconclusive means weak or mixed curves; inactive means flat fitted curve, though single readings scatter.

Experiment: qHTS assay to identify small molecule antagonists of the estrogen related receptor (ERR) signaling pathway - cell viability counter screen (AID 1224818)
Conditions: ERR reporter cell line viability counter screen; series mostly up to 46.1 µM; viability change, negative = cytotoxic: at the top concentration
Excerpt: National Center for Advancing Translational Sciences [NCATS]
NIH Chemical Genomics Center [NCGC]
U.S. Environmental Protection Agency [EPA]
National Institutes of Environmental Health Sciences [NIEHS]
National Toxicology Program [NTP]
U.S. Food and Drug Administration [FDA]
Estrogen related receptors (ERRs), the first orphan nuclear receptors discovered, play an important role in the control of cellular energy metabolism. ERRs are required for high-energy production in response to the environmental challenges. ERR-alpha was also identified as an adverse marker for breast cancer progression; ERR-alpha-positive tumors have a poor prognosis. To screen and to identify environmental compounds that perturb the ERR signaling pathways could provide valuable information for potential therapeutic or preventive measures in the treatment of metabolic disease. To differentiate true ERR antagonists or agonist from cytotoxic substances, the assay is multiplexed with cell viability assay.
Tox21 Assay Protocol Summary:
The ERR cells were dispensed at 2,000 cells/5 ul/well in 1536-well white plates using a Multidrop dispenser. After the assay plates were incubated at a 37 C/5% CO2 incubator for 6 hours, 23 nL of compounds dissolved in DMSO, positive and negative controls or DMSO only was transferred to the assay plate by a pin tool. The plates were incubated at 37 C for 17.5 hours. 1 ul/well of CellTiter-Fluor reagent was added into the assay plates using a Flying Reagent Dispenser. After 30 min incubation at 37 C/5% CO2, the fluorescence intensity in the plates was measured using a ViewLux plate reader.
On the % scale 0 is the no-effect control and ±100 the full control effect.

| Compound | viability change, negative = cytotoxic |
| --- | --- |
| C[C@]12CC[C@@H]3c4ccc(O)cc4CC[C@H]3[C@@H]1CC[C@@H]2O | -13.4% |
| C[N+](C)(C)CCO | 2.39% |
| O=C(CCCN1CCC(O)(c2ccc(Cl)cc2)CC1)c1ccc(F)cc1 | 9.9% |
| CC(C)[N+](C)(CCOC(=O)C1c2ccccc2Oc2ccccc21)C(C)C | 10.5% |
| CN(Cc1cnc2nc(N)nc(N)c2n1)c1ccc(C(=O)N[C@@H](CCC(=O)O)C(=O)O)cc1 | -9.84% |
| CC1(C)NC(=O)N(c2ccc([N+](=O)[O-])c(C(F)(F)F)c2)C1=O | -12.2% |
| NCCS(=O)(=O)O | 11.2% |
| Cc1ccc(/C(=C\CN2CCCC2)c2ccccn2)cc1 | -6.83% |
| CCc1cccc2c3c([nH]c12)C(CC)(CC(=O)O)OCC3 (stereo not drawn) | 8.29% |
| C[C@]12C=CC(=O)C=C1CC[C@H]1[C@@H]3C[C@@H](O)[C@](O)(C(=O)CO)[C@@]3(C)C[C@H](O)[C@@]12F | 5.34% |
| CNC[C@H](O)c1ccc(O)c(O)c1 | 5.3% |
| NC[C@H](O)c1ccc(O)c(O)c1 | 12.1% |
| O=C(O)COCCN1CCN(C(c2ccccc2)c2ccc(Cl)cc2)CC1 (stereo not drawn) | 9.99% |
